PubChem BioAssay (NCATS)
Inconclusive results are not listed. Entries that show only a call come without a potency. Values without a mark were called inactive. Calls of active or inactive are those of the source. The call rests on the fitted dose curve; in most records, active means well fitted inhibition curve with a large enough effect; inconclusive means small, poorly fitted or top-dose-only effect; inactive means flat fitted curve, though single readings scatter. Numbered stars: 1 amine (or outer) side, 2 acyl side, 3 side chain; on linkers, the order of the positions; unused ones are H or OH. Square brackets hold non-standard residues; d marks the D form. Peptide text beside a SMILES is read from it. X2 = CC(C)=CCc1cc(C(O)C(N[*:1])C(=O)[*:2])ccc1O

Each compound was assayed against Aldehyde dehydrogenase, mitochondrial (Homo sapiens) (UniProt P05091) (assay: qHTS for Inhibitors of the Aldehyde Dehydrogenase Family (ALDH2) Primary screen (AID 2061308; further: nearly all actives have a fitted effect of over 55% in size)). Settings: ALDH2 enzyme inhibition qHTS, 1536-well; series mostly up to 56 µM.

Row | Structure (SMILES) | Potency | activity change, negative = inhibition
1 | CC(C)=CCc1cc(C(O)C2NC(=O)CNC(=O)C(Cc3c[nH]c4ccccc34)NC(=O)C3CCCN3C(=O)CNC(=O)C(C(C)C)NC(=O)CNC2=O)ccc1O (stereo not given) (cyclo(G[X2]GVGPW); configuration not given here) | inactive | –
2 | NC(=O)c1csc(C2OC(CO)C(O)C2O)n1 (stereo not given) | inactive | –
3 | CC(C)c1c(O)ccc2c1CC[C@H]1C(C)(C)CCC[C@]21C | inactive | –
4 | O=C(O)/C=C/c1ccc(O)c(O[C@@H]2O[C@H](CO)[C@@H](O)[C@H](O)[C@H]2O)c1 | inactive | –
5 | CC(=O)OC1C(OC(=O)c2ccccc2)C2C(C)(C)CCC(OC(C)=O)C2(C)C23CCC(C)(C2)C(=O)CC13 (stereo not given) | inactive | –
6 | C=CC1(C)C=C2CC[C@H]3[C@@](C)(C(=O)O)CCC[C@]3(C)C2CC1 (stereo not given in full) | inactive | –
7 | CNC(=O)[C@H]1O[C@@H](n2cnc3c(NCc4ccc(N)c(I)c4)ncnc32)[C@H](O)[C@@H]1O | – | 0.813% [at 11.2 µM]
8 | CC1CC(O)C2(OC1=O)OC1C(O)C3C4CCC5CC(OC6OC(CO)C(O)C(O)C6OC6OC(C)C(O)C(O)C6O)CCC5(C)C4CCC3(C)C1C2C (stereo not given) | inactive | –
9 | OC[C@H]1O[C@@H](O[C@H]2[C@H](OCc3ccccc3)O[C@H](CO[C@@H]3OC[C@@H](O)[C@H](O)[C@H]3O)[C@@H](O)[C@@H]2O)[C@H](O)[C@@H](O)[C@@H]1O | inactive | –
10 | CN=C(N)NCCCCC/C=C(/C)CC(C)C1OC(=O)C(C)C(O)/C=C/C(C)C(O)CC(O)C(C)C(O)CCC(C)C(O)CC2(O)OC(CC(OC(=O)CC(=O)O)CC(O)CC(O)C(C)C(O)/C(C)=C/CCC1C)CC(O)C2O (stereo not given) | inactive | –
